# PubChem BioAssay (NCI)
# The panel holds about 83,000 compounds, 20% with a hit somewhere; the sample as a whole holds those more often.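 Values shown are percent growth following 48 h exposure of cells in 96-well plates to a single concentration of compound; below 10 was considered active.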 Values without a mark were called inactive. Activity calls are given as the source filed them.
# Columns and labels:
# Assay in all cases: NCI-60 one-dose screen, 48 h (100 = growth as untreated, 0 = no growth, -100 = all killed)
# Details in all cases: 10 µM
# SR leukemia = system: SR leukemia
# RPMI-8226 leukemia = system: RPMI-8226 leukemia
# OVCAR-8 ovarian = system: OVCAR-8 ovarian
# OVCAR-5 ovarian = system: OVCAR-5 ovarian
# OVCAR-4 ovarian = system: OVCAR-4 ovarian
# SK-OV-3 ovarian = system: SK-OV-3 ovarian
# IGROV1 ovarian = system: IGROV1 ovarian
# OVCAR-3 ovarian = system: OVCAR-3 ovarian
# HS 578T breast = system: HS 578T breast
# NCI/ADR-RES ovarian = system: NCI/ADR-RES ovarian
Compound,growth (SR leukemia),growth (RPMI-8226 leukemia),growth (OVCAR-8 ovarian),growth (OVCAR-5 ovarian),growth (OVCAR-4 ovarian),growth (SK-OV-3 ovarian),growth (IGROV1 ovarian),growth (OVCAR-3 ovarian),growth (HS 578T breast),growth (NCI/ADR-RES ovarian)
FC(F)(F)c1ccc(-c2cnc(Cl)nc2NCc2cc(C(F)(F)F)cc(C(F)(F)F)c2)cc1,26.2%,0.828% (active),15.6%,35.2%,19.5%,43.4%,45.5%,3.89% (active),26.8%,12.5%
CCOC(=O)c1c(O)c2cc(-c3ccccc3)nc(OCC)c2c(=O)n1C,98%,39.2%,104%,104%,90.1%,107%,69.8%,103%,93%,82.2%
O=C(O)c1cc(C(F)(F)F)cc(C(F)(F)F)c1,85.3%,104%,106%,107%,108%,112%,114%,107%,109%,107%
C/C(=N/NC(=O)c1sc(=S)n(C)c1N)c1cc2cc(Cl)ccc2o1,98.7%,87.3%,14.3%,101%,117%,102%,51.6%,110%,5.99% (active),104%
CCCCCCCCCCCCCCCCn1cc[n+](C)c1,15.2%,15.8%,-53.7% (active),-67.5% (active),-54.8% (active),-33.8% (active),-67.1% (active),-24.8% (active),-48.4% (active),37.1%
COc1ccc2oc(=O)cc(C3c4ccc([nH]4)C(c4cc(=O)oc5ccc(OC)cc45)c4ccc([nH]4)C(c4cc(=O)oc5ccc(OC)cc45)c4ccc([nH]4)C(c4cc(=O)oc5ccc(OC)cc45)c4ccc3[nH]4)c2c1 (stereo not given),-15.9% (active),-6.88% (active),-10.9% (active),3.08% (active),0.347% (active),0.72% (active),19.7%,-85.2% (active),8.18% (active),5.87% (active)
CCN1CCN(c2ccc(Nc3ncnc4c3nnn4CCc3cc(OC)cc(OC)c3)cc2)CC1,89.2%,91.1%,87.5%,86.7%,86.7%,101%,111%,99.2%,88.2%,92.3%
CC(=O)Oc1c(C)c(C)c2c(c1C)CCC(C)(CC(=O)OCCCCCCCCCCC[P+](c1ccccc1)(c1ccccc1)c1ccccc1)O2 (stereo not given),-34.7% (active),-49.8% (active),-44.1% (active),-37.4% (active),-83.2% (active),-18.4% (active),-46.2% (active),-90.5% (active),-35.2% (active),-42.5% (active)
COc1ccc(-n2nnc3c(sc4ccccc43)c2=O)cc1,51.1%,72%,29.1%,80.2%,-46.9% (active),-15.6% (active),-0.829% (active),24%,21.4%,52.9%
